Measured values reported in PubChem BioAssay (NCI).
This is part of a sample that, as a whole, favours compounds with a hit. Of some 83,000 tested, about 20% had one in any assay.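 Plates (96-well) were seeded with cells, treated with compound at one concentration, and incubated for 48 hours before percent growth was determined.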 A number with no mark means an inactive call. The source made the active and inactive calls. How the source made its calls: active means growth percent below 10; inactive means the rest.

Tests used:
Test in all cases: NCI-60 one-dose screen, 48 h (100 = growth as untreated, 0 = no growth, -100 = all killed)
Settings in all cases: 10 µM
T-47D breast = system: T-47D breast
BT-549 breast = system: BT-549 breast
MDA-MB-435 melanoma = system: MDA-MB-435 melanoma
SW-620 colon = system: SW-620 colon
MCF7 breast = system: MCF7 breast
HCT-116 colon = system: HCT-116 colon
HCC-2998 colon = system: HCC-2998 colon
KM12 colon = system: KM12 colon
MDA-MB-468 breast = system: MDA-MB-468 breast

Compound	growth (T-47D breast)	growth (BT-549 breast)	growth (MDA-MB-435 melanoma)	growth (SW-620 colon)	growth (MCF7 breast)	growth (HCT-116 colon)	growth (HCC-2998 colon)	growth (KM12 colon)	growth (MDA-MB-468 breast)
O=C(c1ccc(O)cc1)C1[C@H](c2ccc(Br)cc2)[C@@H](c2ccccc2)NC12C(=O)Nc1ccccc12 (stereo partly specified)	38.4%	116%	13.4%	26.2%	8.43% (active)	17.3%	-34.8% (active)	1.31% (active)	0.478% (active)
CC[C@@]1(O)C(=O)OCc2c1cc1n(c2=O)Cc2c-1nc1cc(F)c(C)c3c1c2[C@@H](N)CC3	-3.93% (active)	-10.7% (active)	-41.9% (active)	8.5% (active)	8.66% (active)	0.118% (active)	-45.4% (active)	3.85% (active)	-77.2% (active)
O=C(c1ccc(O)cc1)C1[C@H](c2ccccc2Br)[C@@H](c2ccccc2)NC12C(=O)Nc1ccc(Br)cc12 (stereo partly specified)	61.7%	55.6%	33.8%	50.9%	7.04% (active)	61.6%	-13.8% (active)	18.4%	-25.6% (active)
Cc1cc2c(c(O)c1Br)-c1ncoc1C(=O)[C@]1(C)CC[C@H](C(C)C)[C@H]21	20.6%	-24.6% (active)	5.72% (active)	22.8%	10.1%	31.1%	38.2%	20%	20.3%
Cc1ccc(NC(=O)c2ccc(-n3c(=O)[nH]c4ccccc4c3=O)cc2)cc1	80.4%	24.4%	102%	113%	87.5%	92.4%	108%	96.7%	82.2%
O=C(Nc1cccc(C(F)(F)F)c1)c1cncc(C#Cc2cnc3ccc(N4CCOCC4)nn23)c1	1.64% (active)	-37.5% (active)	4.32% (active)	2.23% (active)	-30% (active)	0.369% (active)	-4.89% (active)	-24.1% (active)	-64.7% (active)
Nc1nnc(-c2c[nH]c3ncccc23)c(-c2c[nH]c3ccc(Br)cc23)n1	22.4%	38.6%	47.2%	54.9%	22.5%	21.9%	74.5%	39.3%	50.4%
Cc1ccc(C(C)C)cc1NC(=O)c1ccccc1O	22%	-2.14% (active)	44.7%	62.8%	40.2%	34.6%	47.5%	48.5%	40%
Cc1ccc([N+](=O)[O-])c(C(=O)Nc2ccc(-c3ccc4c(c3)NC(=O)/C4=C\c3ccc[nH]3)cc2)c1	-15.7% (active)	97.5%	32%	-51.2% (active)	-47.7% (active)	55.9%	47.6%	-10.9% (active)	-28.9% (active)
C/C(=C\c1ccc(O)cc1O)c1ccc2ccc(O)cc2[o+]1	56%	45.5%	21.4%	44.8%	22.2%	26.9%	61.4%	22.5%	64%
CCCCOc1ccc(Nc2nc3ccccc3nc2Nc2ccc(OCCCC)cc2)cc1	79%	104%	88.4%	96.3%	75.3%	49%	106%	86.8%	73.8%
O=C(/C=C/Nc1ccc(F)cc1F)c1ccc2c(c1)Nc1ccccc1S2	80.1%	85.7%	9.72% (active)	55.1%	37.9%	58.6%	79.7%	51.6%	41.9%
COc1ccc2[nH]c(O)c(N=NC(=O)COc3ccc(NC(=O)Nc4ccc(Cl)c(Cl)c4)cc3)c2c1	-72.1% (active)	-20.6% (active)	-88.8% (active)	3.28% (active)	-26% (active)	-42% (active)	-67.4% (active)	-31% (active)	-57.8% (active)
COc1cc(Cn2c(C(F)(F)F)cc3c(Cl)ncnc32)ccn1	66.5%	-15.9% (active)	-0.488% (active)	4.9% (active)	7.67% (active)	-23.4% (active)	-95.6% (active)	30.8%	-80.9% (active)
